Out of some 220,000 compounds screened, about 2,000 (0.91%) were called active. Not shown: some 2% with an inconclusive outcome. Rule as the data show it: inconclusive = inhibition above about 80% without an active follow-up result; inactive = below that; test concentration not stated here. Only a sample is shown. Results with a measured potency or affinity are listed apart.
Experiment: M. tuberculosis H37Rv growth inhibitors, H37Rv strain (AID 1626);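 also: bacteria incubated seven days before Alamar blue readout; 0% = bacteria only wells and 100% = bacteria with antibiotic wells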
Settings: hits give high values, concentration not given here

Row | SMILES | inhibition
1 | CN1CCN(C(=O)c2cc3nc(-c4ccc(F)cc4)cc(C(F)(F)F)n3n2)CC1 | -1.56% (inactive)
2 | CC(C)OP(=O)(OC(C)C)C(O)c1ccc(Br)cc1 (centres undefined) | -5.46% (inactive)
3 | O=S(=O)(c1ccc(Cl)s1)N1CCC(Cc2ccccc2)CC1 | -5.95% (inactive)
4 | O=C(Nc1cccc([N+](=O)[O-])c1)c1ccc(N2CCCC2=O)cc1 | 3.44% (inactive)
5 | COc1cc(C(=O)NNC(=O)c2ccoc2C)cc(OC)c1OC | -3.54% (inactive)
6 | COc1ccc(C)cc1NC(=O)COC(=O)C1CCN(C(=O)c2ccc(Cl)cc2)CC1 | 3.93% (inactive)
7 | Cc1ccc(NC(=O)Cn2c(O)c(N=NC(=O)c3ccncc3)c3ccccc32)cc1 | -1.42% (inactive)
8 | O=C(C1CCCCC1)N1CCN(C(=O)C2CCCCC2)CC1 | -1.95% (inactive)
9 | CCc1c(C)c(C#N)c2[nH]c3ccccc3n2c1=S | -5.86% (inactive)
10 | CCc1cc(=S)n2c([nH]c3ccccc32)c1C#N | -2.47% (inactive)
11 | Cc1c(CCC(C)C)c(=O)n2c([nH]c3ccccc32)c1C#N | 5.47% (inactive)
12 | Cc1c(CCC(=O)O)c(=O)n2c([nH]c3ccccc32)c1C#N | -32.2% (inactive)
13 | COc1c(O)ccc2cnn(-c3ccccc3C)c(=O)c12 | -8.74% (inactive)
14 | CC1CC(C)CN(CC(O)COCCOc2ccc(Br)cc2)C1 (centres undefined) | 0.51% (inactive)
15 | CCCCN1CC[C@H]2C=CC[C@@H](C(=O)Nc3ccccc3)[C@H]2C1=O | -7.03% (inactive)
16 | c1ccc(-c2cc3c(ccc4nonc43)nn2)cc1 | -7.6% (inactive)
17 | Cn1c(-c2ccccc2)cc(=O)c2ccccc21 | 1.71% (inactive)
18 | COc1ccc2c(c1)c(=O)cc(-c1ccccc1)n2C | -2.37% (inactive)
19 | [O-][n+]1onc2c3ccnnc3ccc21 | 58.6% (inactive)
20 | CCCCCC(=O)N/N=C(\C)c1ccc(N2CCCCC2)cc1 | -2.51% (inactive)
21 | CCOc1ccc2cc(C3CC(c4ccco4)=NN3S(C)(=O)=O)c(=O)[nH]c2c1 (centres undefined) | 0.83% (inactive)
22 | COc1ccccc1OCCSc1nc2ccccc2n1CCO | -6.33% (inactive)
23 | O=C1CC(NCc2ccc(F)cc2)C(=O)N1c1ccccc1 (centres undefined) | -1.25% (inactive)
24 | CCOC(=O)N1CCN(C(=O)C2CCN(S(=O)(=O)c3ccc(C)cc3)CC2)CC1 | -7.16% (inactive)

Row | SMILES | inhibition
25 | COc1ccccc1-n1c(SCC(=O)N2CCOCC2)nc(O)c(Cc2ccccc2)c1=O | -3.87% (inactive)
26 | C[C@@H]1C=C[C@](Cc2ccccc2)(C(=O)NCC2CC2)N1C(=O)c1ccccc1 | -23% (inactive)
27 | COc1cc2c(cc1NC(=O)c1ccc3c(c1)OCO3)oc1ccccc12 | -1.46% (inactive)
28 | COc1ccccc1CC(=O)Nc1cc2oc3ccccc3c2cc1OC | -9.4% (inactive)
29 | COc1cc2c(cc1NC(=O)COc1ccccc1OC)oc1ccccc12 | 0.28% (inactive)
30 | COc1ccccc1NC(=S)NCc1ccc2c(c1)OCO2 | 7.62% (inactive)
31 | O=C(CN(C(=O)Cn1nnc(-c2ccc(F)cc2)n1)C1CCCC1)NC1CCCC1 | 0.92% (inactive)
32 | O=[N+]([O-])c1ccc(N2CCN(C(=S)c3cccc([N+](=O)[O-])c3)CC2)cc1 | 1.74% (inactive)
33 | CCN(C1CCCCC1)S(=O)(=O)c1ccc(C(=O)O)cc1 | -11.6% (inactive)
34 | CCO[C@H]1OC(C(=O)N2CCOCC2)=C[C@@H](c2ccccc2)[C@@H]1CCCO | 0.78% (inactive)
35 | Cc1ccccc1OCCn1cc(C(=O)C(=O)N2CCOCC2)c2ccccc21 | 5.53% (inactive)
36 | O=C(CO/N=C/c1ccccc1Cl)N1CCCc2ccccc21 | 4.05% (inactive)
37 | COc1ccccc1N1CCN(C(=O)C(Sc2ccccc2)c2ccccc2)CC1 (centres undefined) | -2.82% (inactive)
38 | CC(=O)c1csc(COc2ccc(Cl)cc2)n1 | -4.98% (inactive)
39 | Cc1nc(-c2cc(-c3nc(-c4ccc(C(F)(F)F)cc4)no3)no2)cs1 | 7.08% (inactive)
40 | CCC(=O)NNC(=O)c1cc(COc2cc(Cl)cc(Cl)c2)on1 | 13.9% (inactive)
41 | Cc1onc(C(=O)NN)c1-c1csc(COc2ccc(Cl)cc2)n1 | -10.6% (inactive)
42 | CCOC(=O)c1csc(COc2ccccc2Cl)n1 | -4.66% (inactive)
43 | CCOC(=O)c1sc(-c2ccc(C(F)(F)F)cc2)nc1O | -1.38% (inactive)
44 | CC(C)NC(=O)NNC(=O)c1cc(COc2cc(Cl)cc(Cl)c2)on1 | -6.1% (inactive)
45 | CCOC(=O)c1csc(NC(=O)COc2ccc(Cl)cc2Cl)n1 | -7.94% (inactive)
46 | O=C(/C=C/c1ccccc1[N+](=O)[O-])N1CCN(c2ccccc2F)CC1 | 4.82% (inactive)
47 | O=C(O)c1ccc(S(=O)(=O)N2CCC(c3nc(-c4ccccc4Cl)no3)CC2)cc1 | -8.76% (inactive)
48 | O=C(COC(=O)/C=C/c1ccc(Br)o1)Nc1ccccc1F | 8.52% (inactive)

Row | SMILES | inhibition
49 | Cc1ccc(C2=NC(=O)/C(=C/c3cc(O)c(O)c(Br)c3)S2)cc1 | -2.49% (inactive)
50 | Cn1ncc2c(NCc3cccc(C(F)(F)F)c3)c(C(=O)O)cnc21 | -1.6% (inactive)
51 | CCN(CC)C1CCN(C(=O)CCc2nnc(CCCCc3ccccc3)o2)C1 (centres undefined) | -6.99% (inactive)
52 | Cc1csc2c(N3CCN(C(=O)c4ccc(C(C)(C)C)cc4)CC3)ncnc12 | 5.47% (inactive)
53 | CCCC(=O)Nc1cc(-c2nn(C)c(=O)c3ccccc23)ccc1N1CCOCC1 | -6.76% (inactive)
54 | CCCn1c(N)c(C(=O)CN2CCc3ccccc3C2)c(=O)n(C)c1=O | 0.315% (inactive)
55 | CC(=O)Nc1ccc(OCC(O)Cn2c(C)nc3ccccc32)cc1 (centres undefined) | 5.23% (inactive)
56 | O=C(OC1CCCCC1=O)c1cc(Cl)ccc1[N+](=O)[O-] (centres undefined) | -3.33% (inactive)
57 | Cc1ccc(NC2(c3nnnn3-c3c(C)cccc3C)CCCCC2)cc1 | 16.4% (inactive)
58 | CCOC(=O)c1csc(COc2ccc(OC)cc2)n1 | -4.8% (inactive)
59 | CC(=O)c1csc(COc2ccccc2)n1 | -10.3% (inactive)
60 | Cc1cccc2nc(CSc3nnc(N)s3)cn12 | 0.64% (inactive)
61 | Cc1ccc(C(=O)N/C(=C/c2ccc(-c3ccc(Br)cc3)o2)C(=O)NC2CCS(=O)(=O)C2)cc1 (centres undefined) | 2.02% (inactive)
62 | CCNc1ccc(C(=O)OCC)cc1NC(=O)c1cc(S(=O)(=O)N2CCOCC2)ccc1C | 0.89% (inactive)
63 | O=C(CN1CC(=O)Oc2ccccc21)NCc1ccco1 | 0.53% (inactive)
64 | CCc1cc(-c2n[nH]c(C)c2-c2nc(C)cs2)c(O)cc1OC | 4.46% (inactive)
65 | Cc1nn(Cc2ccccc2)c(Cl)c1C(=O)NC1CCCc2ccccc21 (centres undefined) | 12.6% (inactive)
66 | CCCNC(=O)C1CC(=O)N(c2ccc(OCC(=O)Nc3cc(C)cc(C)c3)cc2)C1 (centres undefined) | -2.31% (inactive)
67 | CCOC(=O)COc1ccccc1/C=C\[N+](=O)[O-] | 11.3% (inactive)
68 | O=[N+]([O-])/C=C/c1c(OCc2ccccc2)ccc2ccccc12 | 42% (inactive)
69 | O=C(CSc1nnc(Cc2cc(=O)[nH]c(=O)[nH]2)n1-c1ccc(Cl)cc1)NC1CCCC1 | -1.17% (inactive)
70 | COc1cccc(C2=CC(c3ccc(OC)c(OC)c3OC)n3nnnc3N2)c1 (centres undefined) | -9.14% (inactive)
71 | COc1ccc(OC)c(C2C=C(c3ccc(C)c(C)c3)Nc3nnnn32)c1 (centres undefined) | 6.69% (inactive)
72 | COc1ccc(C(=O)N(C)C2CCN(C)CC2)cc1S(=O)(=O)Nc1cc(Cl)ccc1Cl | -15.1% (inactive)

Row | SMILES | inhibition
73 | Cc1nc(=S)c2c([nH]1)-c1ccccc1CC21CCCCC1 | 6.17% (inactive)
74 | Cn1c(/C=N/O)nc2ccccc21 | -6.75% (inactive)
75 | Cc1ccc(C(=O)N/N=C/c2nc3ccccc3n2C)cc1 | 62.7% (inactive)
76 | Cc1ccc2cc(/C=N/NC(=O)c3ccccc3[N+](=O)[O-])c(Cl)nc2c1 | -0.86% (inactive)
77 | Cc1nn(CC(=O)Nc2ccccn2)c(C)c1[N+](=O)[O-] | -1.31% (inactive)
78 | COc1cccc(C(=O)NCc2cccnc2)c1 | -9.43% (inactive)
79 | CN1C(=O)/C(=C/c2ccccc2Cl)Sc2ccc(C(=O)NCc3cccnc3)cc21 | 34.2% (inactive)
80 | Cc1ccc(NC(=O)COc2ccc(/C=C3/SC(=Nc4ccccc4)N(Cc4cccnc4)C3=O)cc2)cc1 | 2.56% (inactive)
81 | CCOc1ccc(/C=C2/Sc3ccc(C(=O)N4CCN(C(=O)c5ccco5)CC4)cc3N(C)C2=O)cc1OC | -1.76% (inactive)
82 | COc1ccc(C(=O)NCc2cccnc2)cc1OC | -4.7% (inactive)
83 | CCOc1cc(/C=C2/SC(=Nc3ccccc3)N(Cc3cccnc3)C2=O)ccc1OCC#N | -1.44% (inactive)
84 | COc1ccc(N(C(=O)Nc2ccc(Cl)cc2)C2=NCCC2)cc1 | -4.11% (inactive)
85 | CCCN(CCC)CCCNC(=S)Nc1ccc2nc(N3CCN(C)CC3)cc(C)c2c1 | -1.09% (inactive)
86 | CCN(CC)C(NC(=O)Cc1ccccc1)C(Cl)(Cl)Cl (centres undefined) | -7.35% (inactive)
87 | Cc1sc2nc(-c3ccccc3)[nH]c(=O)c2c1-c1ccccc1 | -4.26% (inactive)
88 | O=c1[nH]c(-c2ccncc2)nc2ccccc12 | -5.72% (inactive)
89 | c1ccc(-c2nc3ccccc3[nH]2)nc1 | -3.79% (inactive)
90 | O=c1[nH]c(-c2cccnc2)nc2sc(-c3ccccc3)cc12 | 6.5% (inactive)
91 | O=c1[nH]c(-c2ccccn2)cc2ccccc12 | -4.45% (inactive)
92 | Cc1sc2nc(-c3ccncc3)[nH]c(=O)c2c1-c1ccccc1 | -3.4% (inactive)
93 | c1ccc(-c2nc3cc4ccccc4cc3[nH]2)nc1 | -3.91% (inactive)
94 | O=c1[nH]c(-c2ccccc2)nc2sc(-c3ccccc3)cc12 | 0.66% (inactive)

From PubChem BioAssay AID1626 (SRMLSC, 2009)
